Screens: PubChem BioAssay, several laboratories
Gli-Sufu antag = blocks Gli-Sufu signaling in a luciferase reporter; Sufu-KO-LIGHT fibroblasts, Gli luciferase reporter luminescence; inhibition, % at 5 µM; actives 0.74% (n = 340,000);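 active means inhibition above about 55%, limit read from the data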;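 further: 0% = DMSO-treated cells and 100% = wells with medium but no cells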
GalR3 antagonist = antagonists of human GalR3 | O60755 | HEK293 GalR3-CNG cAMP membrane potential fluorescence; galR3 body fused to GalR1 C-terminus | inhibition, % at 3 µM | actives 0.44% (n = 360,000) | AID 651719;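 active means inhibition above the screen-wide average plus 3 SD, cut at about 13% in these data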;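 further: forskolin and galanin both at EC90 stimulate the cells; cAMP rise reported by CNG channel membrane potential dye signal; 0% = forskolin plus galanin with DMSO and 100% = forskolin alone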
Target sequence (O60755 1-299 limits assumed): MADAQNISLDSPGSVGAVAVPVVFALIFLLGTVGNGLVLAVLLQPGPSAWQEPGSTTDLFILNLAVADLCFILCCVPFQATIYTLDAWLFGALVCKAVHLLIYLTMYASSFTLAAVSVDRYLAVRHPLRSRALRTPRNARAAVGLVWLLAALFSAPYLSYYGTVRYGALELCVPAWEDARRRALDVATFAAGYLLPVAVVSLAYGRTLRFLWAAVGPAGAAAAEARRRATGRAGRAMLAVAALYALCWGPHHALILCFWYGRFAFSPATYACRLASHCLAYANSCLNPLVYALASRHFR
Env fusion inh = HIV envelope-mediated fusion inhibition; HeLa-JRFL Env/CEM21 cell fusion, luciferase; actives 1.1% (n = 360,000); inhibition, % at 12.3 µM; AID 651610;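 active means mean replicate inhibition score of at least 50 and every replicate individually at or above 50; inconclusive means only one of the two criteria met; inactive means mean below 50 and not all replicates reaching 50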;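 further: 0% = plate neutral controls and 100% = maraviroc near 300 nM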
NR2F2 inh = inhibitors of human COUP-TFII (NR2F2); actives 0.7% (n = 370,000); P24468; HEK293T NGFI-A luciferase reporter, luminescence; inhibition, % at 8.6 µM; AID 686940;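 active means inhibition above a per-plate cutoff, mean inhibition of test wells between control levels plus 3 SD, cut at about 38% in these data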;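 further: cells cotransfected with COUP-TFII expression vector driving the NGFI-A reporter; 0% = median of COUP-TF2 test wells and 100% = reporter-only cells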
Target sequence (P24468 whole entry, looked up): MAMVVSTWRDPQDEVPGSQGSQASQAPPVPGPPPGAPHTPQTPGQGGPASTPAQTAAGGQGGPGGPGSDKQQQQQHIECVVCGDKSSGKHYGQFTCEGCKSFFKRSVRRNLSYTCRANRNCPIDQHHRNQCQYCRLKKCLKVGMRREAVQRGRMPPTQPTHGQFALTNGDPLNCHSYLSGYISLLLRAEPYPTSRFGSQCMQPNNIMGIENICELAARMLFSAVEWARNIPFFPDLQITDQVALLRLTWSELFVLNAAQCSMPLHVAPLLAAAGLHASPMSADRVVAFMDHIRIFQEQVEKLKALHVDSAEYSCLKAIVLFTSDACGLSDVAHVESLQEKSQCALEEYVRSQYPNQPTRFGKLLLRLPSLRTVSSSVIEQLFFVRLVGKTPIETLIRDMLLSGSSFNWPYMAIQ
aDG glyco act = increases alpha dystroglycan glycosylation | Pro5-aDG cells, alpha-DG glycosylation AlphaScreen (IIH6); 0% Pro5, 100% B10-LARGE cell signal | activation, % at 10 µM | AID 624168 | actives 0.22% (n = 360,000);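 active means activation of at least 8% versus controls, or a plate z-score of at least 8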;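 further: Pro5 are CHO cells carrying HIG-tagged alpha-DG that lacks glycosylation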
Gli antag conf = Gli-SUFU antagonism confirmation, single concentration; Sufu-KO-LIGHT cells, Gli luciferase reporter, luminescence; inhibition, % at 5 µM; shares compounds with Gli-Sufu antag; actives 40% (n = 2,500);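 active means mean inhibition at 5 µM reaching about 45%, limit read from the data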;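 further: plate controls were DMSO-treated cells for no effect and wells lacking cells for full effect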
Gli cytotox = cytotoxicity counter-screen for Gli-SUFU antagonists; shares compounds with Gli-Sufu antag; cytotoxicity, % at 5 µM; AID 651994; actives 32% (n = 2,500); Sufu-KO-LIGHT cells cytotoxicity, ATP luminescence;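 active means mean cytotoxicity at 5 µM above about 25%, limit read from the data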;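 further: cells exposed to compound overnight for roughly 16 to 18 hours; plate controls were DMSO wells with cells for no effect and medium without cells for full effect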
Wnt3a counter = inhibits Wnt3a reporter, counter-screen for Gli-SUFU antagonists | shares compounds with Gli-Sufu antag | Wnt-LIGHT cells, Wnt3a-driven luciferase reporter, luminescence | inhibition, % at 6.25 µM | actives 20% (n = 2,500);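 active means mean inhibition above about 25%, limit read from the data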
aDG glyco conf = alpha-DG glycosylation activation, confirmation. shares compounds with aDG glyco act. Pro5-aDG cells, IIH6 AlphaLISA; scaled to LARGE-overexpressing B10 cells as 100%. activation, % at 10 µM (by protocol). actives 17% (n = 600). AID 651671;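 active means activation of at least 7% in one or more replicates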;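 further: cells exposed to compound for two days before detection; 0% = DMSO-treated Pro5 cells and 100% = DMSO-treated B10-LARGE cells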
GalR3 antag conf = GalR3 (human) antagonism, confirmation; inhibition, % at 3 µM; HEK293 GalR3 CNG cAMP biosensor, membrane potential fluorescence; galR3 fused to GalR1 carboxy tail; challenged with forskolin and galanin at EC90; AID 652245; actives 59% (n = 1,600); shares compounds with GalR3 antagonist;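 active means inhibition above the primary screen's cutoff, the mean inhibition of all screened compounds plus 3 SD, cut at about 13% in these data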;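 further: 0% = forskolin plus galanin and 100% = forskolin alone with DMSO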
HEK-CNG parental = counter-screen for GalR3 antagonists: nonspecific agonists in parental HEK-CNG cells; AID 652268; activation, % at 3 µM; HEK293-CNG parental cells, cAMP membrane potential fluorescence; normalised: DMSO wells 0%, forskolin wells 100%; shares compounds with GalR3 antagonist; actives 10% (n = 1,600); in the data active means activation above about 1.3%
VP16 Luc counter = counter-screen for COUP-TFII antagonists: inhibitors of VP16; shares compounds with NR2F2 inh; HEK293 Gal4-VP16 luciferase reporter, luminescence; inhibition, % at 8.5 µM; actives 25% (n = 2,500); AID 687007; in the data active means inhibition above about 13%
NR2F2 inh conf = COUP-TFII (NR2F2) inhibition, confirmation assay; shares compounds with NR2F2 inh; HEK293 NGFI-A luciferase reporter, luminescence; inhibition, % at 8.5 µM; actives 45% (n = 2,500); AID 687008;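 active means mean inhibition over three repeats above a set limit taken from the earlier primary screen, cut at about 38% in these data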;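 further: 100% = cells given the luciferase reporter alone without the COUP-TF2 vector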
The depositor's hits bear a star; ? = inconclusive; · = no result shown; [ ] = remark or other dose. Rows were chosen to be rich in hits. Some 2.1% of all compounds tested hit in one or more screens of this group.

SMILES	Gli-Sufu antag	GalR3 antagonist	Env fusion inh	NR2F2 inh	aDG glyco act	Gli antag conf	Gli cytotox	Wnt3a counter	VP16 Luc counter	NR2F2 inh conf	others
O=S(=O)(c1ccc(-c2ccccc2)cc1)N1CCN(Cc2cccc(OCCO)c2)CC1	·	·	-4.6[16.7 µM]	·	·	·	·	·	·	·
CCc1c(C)nc2ncnn2c1NCCc1ccc(OC)cc1	62.2*	14.5*	·	58.0*	2.1	60.7*	38.6*	16.5	9.1	52.5*	GalR3 antag conf=59.0*;HEK-CNG parental=0.2
C[C@@H](NC(=O)C[C@H]1CC[C@@H](NC(=O)C2CCC2)[C@@H](CO)O1)c1ccccc1	·	·	-15.3[16.7 µM]	·	·	·	·	·	·	·
Clc1ccc(-n2ncc3c(NCCN4CCOCC4)ncnc32)cc1	53.9	3.1	·	55.6*	-0.3	66.3*	17.6	58.7*	-29.1	48.2*
CCC(=O)N[C@@H]1C=C[C@H](CC(=O)NCc2ccccc2F)O[C@H]1CO	·	·	-31.4[16.7 µM]	·	·	·	·	·	·	·
Cc1[nH]c(=O)[nH]c(=O)c1/C=N/NC(=O)[C@H](C)NC(=O)OC(C)(C)C	2.1	·	·	4.2	-0.1	·	·	·	·	·	GalR3 antag conf=0.7;HEK-CNG parental=-0.1
O=C(c1cc2sccc2n1Cc1ccc(F)cc1)N1CCN(c2nc3ccccc3s2)CC1	63.8*	17.4*	86.6*	55.9*	3.7	69.7*	26.6*	-16.4	4.4	29.4	GalR3 antag conf=73.4*;HEK-CNG parental=0.8
CCn1cc(CN(C)S(=O)(=O)c2ccc3ccccc3c2)c(C)n1	52.6	71.1*	25.1	51.4*	2.4	50.0*	21.6	27.9*	1.8	51.2*	GalR3 antag conf=102.8*;HEK-CNG parental=-0.2
C/C=C/c1ccc([C@H]2[C@@H](CO)N(C(=O)NC3CCCCC3)[C@H]2C#N)cc1	·	·	0.0[16.7 µM]	·	·	·	·	·	·	·
CCOC(=O)N1CCN(C(=O)c2ccc3c(c2)N(CC)CCS3)CC1	-12.9	·	-12.2	-1.0	-0.1	·	·	·	·	·
CC(C)C#Cc1cnc2c(c1)C(=O)N([C@H](C)CO)C[C@@H](C)[C@H](CN(C)C(=O)Cc1ccccn1)O2	·	·	15.5[16.7 µM]	·	·	·	·	·	·	·
O=C(CSc1nnnn1C1CCCCC1)Nc1ccccc1F	-0.2	2.2	21.9	8.1	0.0	·	·	·	·	·
O=C(CC1CC1)Nc1ccc2c(c1)[C@H]1C[C@H](CC(=O)N3CCCCC3)O[C@@H](CO)[C@H]1O2	·	·	-13.1[16.7 µM]	·	·	·	·	·	·	·
COCCn1c(=NC(=O)c2ccc(S(=O)(=O)N3CCOCC3)cc2)sc2cc(S(N)(=O)=O)ccc21	20.8	-5.0	12.8	10.8	-0.1	·	·	·	·	·
CC(C)c1cn(CC[C@@H]2CC[C@H](NS(=O)(=O)c3ccccc3)[C@H](CO)O2)nn1	·	·	-8.0[16.7 µM]	·	·	·	·	·	·	·
CC(NC(=O)c1cc(COc2ccc3ncccc3c2)on1)c1ccc(F)cc1 (configuration not stated)	57.8*	29.0*	5.2	69.1*	1.6	63.7*	42.9*	15.5	-0.3	57.9*	GalR3 antag conf=86.4*;HEK-CNG parental=0.6
Brc1ccccc1OCCCCn1cnc2ccccc21	·	0.2	-15.0	37.3	10.4*	·	·	·	·	·	aDG glyco conf=2.2
COc1ccc(N2CCN(c3ncnc4c3[nH]c3ccccc34)CC2)cc1	71.0*	-5.2	·	52.0*	6.2*	79.7*	24.4	21.4	6.1	60.6*
COc1ccc(NC(=O)c2cc(OC)c(OC)c(OC)c2)cn1	-9.4	3.4	·	-22.5	3.7*	·	·	·	·	·	aDG glyco conf=0.4
CCCCOc1ncnc2c1[nH]c1ccc(F)cc12	58.0*	29.1*	·	55.9*	6.5*	55.8*	28.8*	12.3	-83.9	28.8	GalR3 antag conf=46.3*;HEK-CNG parental=0.3
CC1=NN(c2ccccc2)C(=O)/C1=C/C=C/c1ccccc1	-15.5	2.1	-260.6	4.1	-0.2	·	·	·	·	·
CC(C)(C)c1ccc(C2CC2C(=O)N/N=C\c2ccc[nH]2)cc1 (configuration not stated)	87.5*	2.4	98.4*	42.0*	9.1*	92.1*	3.4	42.8*	0.2	63.8*
CN1CCC(=C2c3ccccc3CC(=O)c3sccc32)CC1	10.3	-5.6	-2.3	10.3	-0.1	24.1	4.7	7.3	·	·
C[C@@H]1CN([C@H](C)CO)C(=O)c2cc(-c3ccncc3)cnc2O[C@H]1CN(C)C(=O)c1ccncc1	·	·	-13.1[16.7 µM]	·	·	·	·	·	·	·
O=C(Nc1cc(Cl)ccc1-n1cncn1)c1ccc([N+](=O)[O-])s1	14.8	·	·	·	11.8*	·	·	·	·	·	aDG glyco conf=3.8*
CCn1c(SCC(=O)NC2(C#N)CCCCC2)nc2ccccc2c1=O	4.2	-2.1	1.7	15.7	4.0*	·	·	·	·	·	aDG glyco conf=-0.3
C[C@H](CO)N1C[C@H](C)[C@@H](CN(C)Cc2ccccc2)Oc2ccc(NC(=O)Cn3cnnn3)cc2CC1=O	·	·	0.2[16.7 µM]	·	·	·	·	·	·	·
Cc1sc2ncnc(NCc3cccs3)c2c1C	57.5*	54.7*	?	34.5	5.2	50.2*	25.6*	6.2	·	·	GalR3 antag conf=58.0*;HEK-CNG parental=0.0
O=C(C[C@H]1C[C@H]2c3cc(NC(=O)C4CCC4)ccc3O[C@H]2[C@@H](CO)O1)NCc1ccncc1	·	·	-0.2[16.7 µM]	·	·	·	·	·	·	·
Cc1ccc(CN2CCC(CNC(=O)Nc3ccccc3F)CC2)cc1	50.3	-7.8	-19.5	8.8	-0.1	31.0	9.0	-9.0	·	·
